In the supplement of paper PMC11732987, “Enantioselective OTUD7B fragment discovery through chemoproteomics screening and high-throughput optimisation” (Communications Chemistry, 2025):

Key:
Test in all cases: log2 ratio of Biotin-Ahx-Ub-VS probe labelling (fragment/DMSO); higher = less target engagement (more negative = stronger competition), active = hit call of the paper (q ≤ 0.05, log2 ratio ≤ -1)
Settings in all cases: compound concentration: 200 uM; treatment time: 3 h
OTUD6B = biological target: T1, OTUD6B (UniProt Q8N6M0)
T1 sequence (whole entry): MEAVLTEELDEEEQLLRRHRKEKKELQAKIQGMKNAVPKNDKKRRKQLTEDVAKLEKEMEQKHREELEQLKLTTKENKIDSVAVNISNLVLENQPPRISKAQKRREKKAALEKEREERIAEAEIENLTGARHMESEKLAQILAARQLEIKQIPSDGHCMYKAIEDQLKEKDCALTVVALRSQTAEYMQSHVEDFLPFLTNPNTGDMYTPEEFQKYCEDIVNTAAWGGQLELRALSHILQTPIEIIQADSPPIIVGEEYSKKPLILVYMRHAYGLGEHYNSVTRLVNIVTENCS
Outline: (§1)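 Triplicate samples of HEK293T lysate, 495 µg each, received fragment at 200 µM or vehicle for 3 h, followed by Biotin-Ahx-Ub-VS (0.5 µM final) for 1 h. After NeutrAvidin enrichment of labelled DUBs and LysC/trypsin digestion, peptides were run by diaPASEF LC-MS/MS. The values are average log2 fragment/vehicle ratios from global-median-normalised Spectronaut label-free quantities, tested by unpaired t-test on proteins having ≥2 unique peptides.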

OTUD7B = biological target: T2, OTUD7B (UniProt Q6GQQ9)
T2 sequence (whole entry): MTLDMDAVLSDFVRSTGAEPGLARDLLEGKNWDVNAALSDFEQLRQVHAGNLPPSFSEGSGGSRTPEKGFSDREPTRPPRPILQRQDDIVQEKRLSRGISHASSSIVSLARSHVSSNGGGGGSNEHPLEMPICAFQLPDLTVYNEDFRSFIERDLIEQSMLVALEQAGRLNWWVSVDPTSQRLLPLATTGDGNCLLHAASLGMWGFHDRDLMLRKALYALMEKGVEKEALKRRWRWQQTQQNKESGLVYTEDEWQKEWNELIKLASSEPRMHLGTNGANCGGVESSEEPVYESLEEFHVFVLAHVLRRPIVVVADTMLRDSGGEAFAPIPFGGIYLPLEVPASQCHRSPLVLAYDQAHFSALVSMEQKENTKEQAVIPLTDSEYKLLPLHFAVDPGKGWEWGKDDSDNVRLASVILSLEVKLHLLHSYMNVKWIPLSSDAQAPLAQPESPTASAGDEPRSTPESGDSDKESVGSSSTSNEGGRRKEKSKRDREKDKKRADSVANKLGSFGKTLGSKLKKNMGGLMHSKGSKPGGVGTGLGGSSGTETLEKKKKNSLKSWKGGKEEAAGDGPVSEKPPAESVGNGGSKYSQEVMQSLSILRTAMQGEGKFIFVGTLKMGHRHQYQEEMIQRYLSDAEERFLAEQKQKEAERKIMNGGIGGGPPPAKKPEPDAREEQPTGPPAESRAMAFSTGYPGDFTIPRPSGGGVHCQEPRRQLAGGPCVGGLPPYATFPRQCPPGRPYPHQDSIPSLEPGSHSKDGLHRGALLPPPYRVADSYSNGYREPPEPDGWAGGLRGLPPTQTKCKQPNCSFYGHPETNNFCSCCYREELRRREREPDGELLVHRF
Outline: as §1

PRPF8 = PRPF8 (UniProt Q6P2Q9)
Outline: as §1

PSMD7 = biological target: T3, PSMD7 (UniProt P51665)
T3 sequence (whole entry): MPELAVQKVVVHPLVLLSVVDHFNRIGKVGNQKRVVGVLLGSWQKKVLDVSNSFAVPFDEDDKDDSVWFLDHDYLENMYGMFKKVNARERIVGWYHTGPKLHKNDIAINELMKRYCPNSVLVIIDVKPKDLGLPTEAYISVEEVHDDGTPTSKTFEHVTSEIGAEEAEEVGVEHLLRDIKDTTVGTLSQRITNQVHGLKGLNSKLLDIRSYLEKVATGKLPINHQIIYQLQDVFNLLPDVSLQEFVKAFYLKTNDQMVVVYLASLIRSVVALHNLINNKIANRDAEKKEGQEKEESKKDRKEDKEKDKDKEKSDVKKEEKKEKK
Outline: as §1

UCHL1 = UCHL1 (UniProt P09936)
Chain of UCHL1 (P09936 whole entry, looked up): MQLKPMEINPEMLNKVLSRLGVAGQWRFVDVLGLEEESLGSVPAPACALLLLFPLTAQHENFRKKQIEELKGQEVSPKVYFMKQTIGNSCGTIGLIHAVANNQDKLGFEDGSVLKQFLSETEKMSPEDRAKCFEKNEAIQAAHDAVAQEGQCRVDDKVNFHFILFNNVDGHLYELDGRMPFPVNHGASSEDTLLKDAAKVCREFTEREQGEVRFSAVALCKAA
Outline: as §1

UCHL3 = biological target: T4, UCHL3 (UniProt P15374)
T4 sequence (whole entry): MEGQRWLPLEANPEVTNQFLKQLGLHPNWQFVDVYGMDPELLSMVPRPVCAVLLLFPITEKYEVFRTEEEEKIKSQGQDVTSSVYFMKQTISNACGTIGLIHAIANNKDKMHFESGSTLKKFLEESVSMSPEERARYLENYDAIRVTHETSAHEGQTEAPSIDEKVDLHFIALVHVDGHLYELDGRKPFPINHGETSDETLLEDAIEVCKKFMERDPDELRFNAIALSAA
Outline: as §1

UCHL5 = biological target: T5, UCHL5 (UniProt Q9Y5K5)
T5 sequence (whole entry): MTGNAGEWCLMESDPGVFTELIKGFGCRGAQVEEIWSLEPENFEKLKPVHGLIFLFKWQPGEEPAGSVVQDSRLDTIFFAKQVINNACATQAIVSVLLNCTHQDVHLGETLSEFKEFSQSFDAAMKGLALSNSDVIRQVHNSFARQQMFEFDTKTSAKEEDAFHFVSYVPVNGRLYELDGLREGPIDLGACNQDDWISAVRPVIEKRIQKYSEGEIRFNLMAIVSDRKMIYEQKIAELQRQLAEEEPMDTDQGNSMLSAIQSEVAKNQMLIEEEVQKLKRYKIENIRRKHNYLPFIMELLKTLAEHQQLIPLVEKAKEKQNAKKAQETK
Outline: as §1

USP10 = USP10 (UniProt Q14694)
Chain of USP10 (Q14694 whole entry): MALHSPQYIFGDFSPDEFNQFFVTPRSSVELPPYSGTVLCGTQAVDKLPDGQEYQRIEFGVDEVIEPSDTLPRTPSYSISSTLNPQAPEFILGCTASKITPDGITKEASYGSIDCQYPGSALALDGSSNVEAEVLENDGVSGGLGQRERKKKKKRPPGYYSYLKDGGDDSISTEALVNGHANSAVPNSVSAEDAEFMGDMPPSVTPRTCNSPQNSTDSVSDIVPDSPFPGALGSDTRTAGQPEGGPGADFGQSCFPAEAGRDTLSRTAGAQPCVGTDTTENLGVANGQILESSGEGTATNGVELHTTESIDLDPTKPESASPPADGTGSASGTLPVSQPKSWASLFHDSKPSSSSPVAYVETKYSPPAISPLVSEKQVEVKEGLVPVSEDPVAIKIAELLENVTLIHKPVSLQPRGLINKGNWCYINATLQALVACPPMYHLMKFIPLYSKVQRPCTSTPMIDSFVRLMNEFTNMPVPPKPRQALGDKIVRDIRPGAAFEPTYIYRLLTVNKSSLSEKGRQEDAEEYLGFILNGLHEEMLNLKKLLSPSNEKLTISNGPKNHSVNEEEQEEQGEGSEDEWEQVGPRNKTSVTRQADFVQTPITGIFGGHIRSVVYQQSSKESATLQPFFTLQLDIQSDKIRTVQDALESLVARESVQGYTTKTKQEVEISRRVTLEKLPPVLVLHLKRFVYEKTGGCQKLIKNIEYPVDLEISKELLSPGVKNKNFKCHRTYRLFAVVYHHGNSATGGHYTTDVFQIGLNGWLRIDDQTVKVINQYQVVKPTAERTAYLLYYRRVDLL
Outline: as §1

USP15 = biological target: T6, USP15 (UniProt Q9Y4E8)
T6 sequence (whole entry): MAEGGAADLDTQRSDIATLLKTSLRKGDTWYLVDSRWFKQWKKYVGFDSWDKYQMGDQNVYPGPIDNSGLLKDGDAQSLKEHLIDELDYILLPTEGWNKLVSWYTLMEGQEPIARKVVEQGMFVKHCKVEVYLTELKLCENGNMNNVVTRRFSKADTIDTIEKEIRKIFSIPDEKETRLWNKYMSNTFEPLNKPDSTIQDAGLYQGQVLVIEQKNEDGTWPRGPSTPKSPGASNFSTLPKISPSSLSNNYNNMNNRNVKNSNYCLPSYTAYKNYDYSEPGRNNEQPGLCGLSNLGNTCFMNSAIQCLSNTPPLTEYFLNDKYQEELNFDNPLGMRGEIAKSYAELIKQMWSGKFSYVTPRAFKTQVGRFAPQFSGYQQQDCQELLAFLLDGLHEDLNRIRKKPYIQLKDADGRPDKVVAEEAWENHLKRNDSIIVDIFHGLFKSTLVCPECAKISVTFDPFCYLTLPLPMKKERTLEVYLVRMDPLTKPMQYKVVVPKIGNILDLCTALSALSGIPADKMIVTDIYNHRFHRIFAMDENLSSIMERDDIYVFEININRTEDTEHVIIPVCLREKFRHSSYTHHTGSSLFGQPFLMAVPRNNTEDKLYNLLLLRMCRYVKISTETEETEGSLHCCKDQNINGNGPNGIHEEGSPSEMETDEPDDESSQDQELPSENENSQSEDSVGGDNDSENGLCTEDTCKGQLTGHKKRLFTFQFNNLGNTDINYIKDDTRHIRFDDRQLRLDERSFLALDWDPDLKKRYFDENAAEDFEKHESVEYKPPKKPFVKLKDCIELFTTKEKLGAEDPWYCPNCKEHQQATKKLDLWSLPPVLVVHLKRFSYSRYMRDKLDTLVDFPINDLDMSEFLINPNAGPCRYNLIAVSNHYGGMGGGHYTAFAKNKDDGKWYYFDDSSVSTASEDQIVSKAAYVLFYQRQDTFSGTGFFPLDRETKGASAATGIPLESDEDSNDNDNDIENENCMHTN
Outline: as §1

USP16 = USP16 (UniProt Q9Y5T5)
Chain of USP16 (Q9Y5T5 whole entry, looked up): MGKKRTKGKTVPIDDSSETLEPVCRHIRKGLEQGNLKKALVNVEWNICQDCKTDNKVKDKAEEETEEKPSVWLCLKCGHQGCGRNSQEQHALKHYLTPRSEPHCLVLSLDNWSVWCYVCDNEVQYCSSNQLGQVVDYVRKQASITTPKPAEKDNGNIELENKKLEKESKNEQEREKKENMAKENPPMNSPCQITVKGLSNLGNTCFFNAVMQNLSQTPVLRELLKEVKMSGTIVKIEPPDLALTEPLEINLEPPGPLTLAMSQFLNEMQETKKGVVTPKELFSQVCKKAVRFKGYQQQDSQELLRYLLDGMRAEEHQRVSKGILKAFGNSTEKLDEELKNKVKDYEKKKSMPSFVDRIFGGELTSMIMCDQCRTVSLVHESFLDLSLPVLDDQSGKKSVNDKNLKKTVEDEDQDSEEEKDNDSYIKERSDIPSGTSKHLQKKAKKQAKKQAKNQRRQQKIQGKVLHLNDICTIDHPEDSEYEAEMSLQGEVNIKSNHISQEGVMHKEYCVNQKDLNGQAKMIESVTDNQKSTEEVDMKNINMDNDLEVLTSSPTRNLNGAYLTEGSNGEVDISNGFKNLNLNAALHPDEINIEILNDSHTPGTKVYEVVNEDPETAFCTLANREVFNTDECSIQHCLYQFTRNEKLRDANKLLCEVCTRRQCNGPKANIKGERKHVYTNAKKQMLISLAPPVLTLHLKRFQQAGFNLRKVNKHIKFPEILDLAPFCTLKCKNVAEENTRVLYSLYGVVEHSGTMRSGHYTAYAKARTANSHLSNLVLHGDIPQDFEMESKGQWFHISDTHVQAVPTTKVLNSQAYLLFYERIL
Outline: as §1

Measured: log2 ratio of Biotin-Ahx-Ub-VS probe labelling

O=C(CCl)NCC(=O)N1CCCC1
inactive: OTUD6B -0.139 | OTUD7B -0.187 | PRPF8 -0.0276 | PSMD7 -0.18 | UCHL3 0.0513 | UCHL5 -0.323 | USP10 -0.0856 | USP15 -0.0663 | USP16 0.0192
active: UCHL1 -1.42
